For 11 compounds, max response and Potency results are on record in PubChem BioAssay (NCATS).

Values joined by “and” are separate entries in the source; they are usually repeats but may differ in a detail not shown here. Equal values may be shown once. Records with an inconclusive call do not appear. A number with no mark means an inactive call. Active and inactive are the calls of the source. Calls follow the shape of the dose curve; as a rule, active = well fitted curve in the direction sought with a large enough effect; inconclusive = small, poorly fitted or top-dose-only effect, or another doubt; inactive = no such curve, though single readings can be large or run the other way.
% is scaled to controls: 0 for no effect and ±100 for the full control effect; potency is read from the fitted curve at half-maximal effect.

A short description of the assay: qHTS Assay for Identifying Gametocytocidal Compounds (AID 743244).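 As to max response: actives lower the fluorescent signal which means gametocytes are killed.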 Conditions: P. falciparum 3D7 stage III-V gametocytes, alamarBlue, 72 h; max response: hits give low values. An outline of the steps: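 Viability read-out was resazurin reduction (alamarBlue, 24 h) measured at Ex 525/Em 598 nm. Beforehand, late-stage (III-V) 3D7 P. falciparum gametocytes at 20,000 cells/well were incubated with compound 72 h at 37C under 5% CO2.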
For orientation: Quantitative high-throughput screening tests each substance at several concentrations.
In the case of `Cn1nnnc1SCC1=C(C(=O)O)N2C(=O)[C@@H](NC(=O)[C@H](OC=O)c3ccccc3)[C@H]2SC1`, the max response is 10.2%.

Turning to `COc1cc([C@@H]2c3cc4c(cc3C(O[C@@H]3O[C@@H]5COC(c6cccs6)O[C@H]5[C@H](O)[C@H]3O)C3COC(=O)[C@@H]32)OCO4)cc(OC)c1O` (stereo partly specified), the max response was -13.4%.

Regarding `NNc1nnc(Cc2ccncc2)c2ccccc12`, the max response was 1.86%.

Turning to `CC(=O)N[C@@H](C=O)[C@H](O)[C@H](O)[C@@H](O)CO`, the max response was -5.02% and 7.73%.

For `O=C(OCCO)c1ccccc1O`, the max response is 18.8%.

Consider `CC(C)(C)CC(=O)OCC(=O)[C@@]12OC(C)(C)O[C@@H]1C[C@H]1[C@@H]3CCC4=CC(=O)C=C[C@]4(C)[C@@]3(F)[C@@H](O)C[C@@]12C`, for which the max response is -15%.

Regarding `O=C(Nc1ccc(/C=C/c2ccc(NC(=O)c3cc(S(=O)(=O)O)c4cccnc4c3O)cc2S(=O)(=O)O)c(S(=O)(=O)O)c1)c1cc(S(=O)(=O)O)c2cccnc2c1O`, the max response is -6.63%.

`CC(=O)OCC(=O)[C@@]1(O)[C@H](C)C[C@H]2[C@@H]3C[C@H](F)C4=CC(=O)C=C[C@]4(C)[C@H]3[C@@H](O)C[C@@]21C`: the max response is -15.2%.

For `O=S(=O)(O)Oc1ccc(C(c2ccc(OS(=O)(=O)O)cc2)c2ccccn2)cc1`, the max response was 4.73%.

On to `Cc1c(O)cc2c(c1C)O[C@](C)(CCC[C@H](C)CCC[C@H](C)CCCC(C)C)CC2`, for which the max response is -0.611%.

On to `C/C=C1\NC(=O)[C@H]2CSSCC/C=C/[C@H](CC(=O)N[C@H](C(C)C)C(=O)N2)OC(=O)C(C(C)C)NC1=O` (stereo partly specified), for which the Potency is 0.59 µM (active).
